Calls of active or inactive are those of the source. Rule for the calls: active = hit-call score of the fitted dose curve at least 0.9, where 1 is the maximum; inactive = score below 0.9.

The assay can be described thus: ATG_M_32_CIS: Attagene CIS-FACTORIAL HepG2 Assay for M32 Transcription Factor (Internal Marker) (AID 2282949).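 Note: background control marker of the multiplexed CIS panel rather than a real target.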 Conditions: HepG2 Attagene cis-factorial M32 reporter, mRNA; actives raise or lower the signal. On the procedure: ATG_CIS is a cell-based, multiplexed-readout assay that uses HepG2, a human liver cell line, with measurements taken at 24 hours after chemical dosing in a 24-well plate.ATG_M_32_CIS is one of 52 assay component(s) measured or calculated from the ATG_CIS assay. It is designed to make measurements of mRNA induction, a form of inducible reporter, as detected with fluorescence intensity signals by Reverse transcription polymerase chain reaction (RT-PCR) and Capillary electrophoresis technology.Data from the assay component ATG_M_32_CIS was analyzed into 1 assay endpoint. This assay endpoint, ATG_M_32_CIS, was analyzed with bidirectional fitting relative to DMSO as the negative control and baseline of activity. Using a type of inducible reporter, measures of mRNA for gain or loss-of-signal activity can be used to understand the background control at the transcription factor-level as they relate to the gene . Furthermore, this assay endpoint can be referred to as a secondary readout, because this assay has produced multiple assay endpoints where this one serves a background control function. To generalize the intended target to other relatable targets, this assay endpoint is annotated to the background measurement intended target family, where the subfamily is internal marker.
Human liver HepG2 cells are transiently transfected with multiple reporter transcription units (MRTUs) in 6-well plates using FuGene 6 reagent (Roche; 3 ml FuGene/1 mg DNA). The MRTU constructs are regulated by a cis-regulating element (promoter). […] A major difference between the CIS and TRANS system is that in CIS activities of endogenous TFs are measured, whereas the TRANS assay evaluates changes in activities of exogenous, chimeric NR-Gal4 proteins. […] At the end of 24 hour incubation, total RNA was isolated using TriZol reagent (Invitrogen). The isolated RNA is then reverse-transcribed using oligo(dT) primer and Mo-MLV reverse transcriptase (Invitrogen) with DNAse I (Ambion) treatment for 30 min. The one-tenth of the produced cDNA was amplified by PCR using Taq DNA polymerase (Invitrogen) and two reporter sequence-specific primers. The PCR products were fluorescently labeled by primer extension with 6-arboxyfluorescein (6-FAM) 5'-labeled reporter sequence-specific primer (2 min at 95 C, 20 s at 68 C and 10 min at 72 C) and these products were digested with 5U of HpaI (New England Biolabs) for 2h at 37 C. The fragments were purified using Qiaquick PCR columns (Qiagen), analyzed on an ABI 3130xL genetic analyzer (Applied Biosystems) with peak positions identified by using a set of X-rhodamine (ROX)-labeled MapMarker1000 molecular weight standards (BioVentures). The raw capillary electrophoresis data was processed using Attagraph software (Attagene).
As to `NC(=O)NNC(N)=O`, the result was inactive.

Take `CCCCCCOC(=O)C(C)CC` (stereo not given): the call was inactive.

In the case of `Cc1ccc(C(C)(C)C)cc1`, the molecule was classed as inactive.

For the molecule `Nc1ccc(N=Nc2ccccc2)c(N)n1`, the call was inactive.

On to `CC(C)(Oc1ccc(C2CC2(Cl)Cl)cc1)C(=O)O` (stereo not given), for which the molecule was classed as inactive.

Turning to `CCCCCCCCCCc1ccccc1`, the molecule was called inactive.

On to `CN1C(=O)N(C)C(O)C1O` (stereo not given), for which the molecule was called inactive.

As for `O=[N+]([O-])C1(Br)COCOC1`, the outcome was inactive.

For `C=C(C)c1cccc(C(C)(C)N=C=O)c1`, the result was inactive.

As to `O=S1(=O)OC(c2ccc(O)cc2)(c2ccc(O)cc2)c2ccccc21`, the outcome was inactive.

For the molecule `CO[Si](CCC1CCC2OC2C1)(OC)OC` (stereo not given), the outcome was inactive.

`CC(CC=O)c1ccccc1` (stereo not given): the outcome was inactive.

On to `COc1ccc([C@@H]2CC(=O)c3c(O)cc(O[C@@H]4O[C@H](CO[C@@H]5O[C@@H](C)[C@H](O)[C@@H](O)[C@H]5O)[C@@H](O)[C@H](O)[C@H]4O)cc3O2)cc1OC`, for which the call was inactive.

Consider `CCOC(=O)CC(C(C)=O)C(C)=O`, for which the call was inactive.

Usually AC50 stands for the midpoint of the concentration-response curve, whichever way the signal moves. Take `CC(C)(c1cc(Br)c(OCCO)c(Br)c1)c1cc(Br)c(OCCO)c(Br)c1`: the AC50 was 22.9 µM (active).

Take `O=S(=O)(O)c1cc(S(=O)(=O)O)c2ccc3c(S(=O)(=O)O)cc(S(=O)(=O)O)c4ccc1c2c43`: the call was inactive.

On to `CCCCC(CC)COCC1CO1` (stereo not given), for which the result was inactive.

With `COC(=O)/C=C\C(=O)O`, the call was inactive.

As for `Nc1cccc(C(F)(F)F)c1`, the molecule was classed as inactive.

With `COc1ccc(C(Cl)=C(c2ccc(OC)cc2)c2ccc(OC)cc2)cc1`, the outcome was inactive.

For `COC=O`, the molecule was classed as inactive.

For the molecule `c1ccc(-c2ccccn2)nc1`, the molecule was called inactive.

In the case of `O=C1c2cccc(O)c2C(=O)c2c(O)cc(CO)cc21`, the result was inactive.

For `O=C(O)Cc1c(Cl)ccc(Cl)c1Cl`, the outcome was inactive.

Consider `C=C(C)C(=O)OCCOc1ccccc1`, for which the molecule was called inactive.

Turning to `CC[C@H]1OC(=O)[C@H](C)[C@@H](O[C@H]2C[C@@](C)(OC)[C@@H](O)[C@H](C)O2)[C@H](C)[C@@H](O[C@@H]2O[C@H](C)C[C@H](N(C)C)[C@H]2O)[C@](C)(O)C[C@@H](C)C(=NOCOCCOC)[C@H](C)[C@@H](O)[C@]1(C)O`, the molecule was classed as inactive.

Regarding `C=CC(=O)NC(C)(C)CS(=O)(=O)O`, the molecule was called inactive.

In the case of `Cc1cc(C)c(C)c(C)c1`, the call was inactive.

On to `CN(C)c1ccc(N=Nc2ccccc2C(=O)O)cc1`, for which the call was inactive.

Regarding `Cc1oncc1C(=O)Nc1ccc(C(F)(F)F)cc1`, the outcome was inactive.

As to `CC(=O)OC1C2(C)CCC(C2)C1(C)C` (stereo not given), the result was inactive.

With `Nc1ccc(Cl)cc1Cl`, the molecule was called inactive.

Take `CCN(CC#N)c1cccc(C)c1`: the result was inactive.

Take `CCCC(C)CCC(C)=O` (stereo not given): the molecule was called inactive.

With `Cc1cccc(C(=O)O)c1`, the molecule was called inactive.

With `[Cl][Nd]([Cl])[Cl]`, the molecule was classed as inactive.

Consider `O=c1cc(-c2ccccc2)oc2ccccc12`, for which the outcome was inactive.

With `CC(=O)[C@H]1[C@H](C#N)C[C@H]2[C@@H]3CC=C4C[C@@H](O)CC[C@]4(C)[C@H]3CC[C@@]21C`, the call was inactive.

As for `C=CC(C)(CCC=C(C)C)OC(=O)C(C)C` (stereo not given), the result was inactive.

`c1ccc(CNCc2ccccc2)cc1`: the molecule was classed as inactive.

For the origin of these results see PubChem BioAssay (EPA / NIEHS).
